HCV inh: HCV inhibition; Huh7.5.1 HCVcc-Cre infection, luciferase reporter, 44 h; Potency, µM (doses to about 41.8 µM), usual class: inhibitors; actives 3.4% (n = 340,000); AID 651820
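Luciferase read-out (15 sec integration) after a 15 min room-temperature substrate step quantifies HCVcc-Cre infection. Cells, 1,000 per well, had compound added 4 h post-plating, then virus at ~0.5 moi, and were cultured 44 h.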
NS1 inh: blocks influenza NS1 protein function; actives 0.4% (n = 270,000); Potency, µM (titrated, usually from 46.1 µM); calls by dose curve; also: actives are rising curves; nearly all actives have a fitted effect of over 50% in size
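A cell-based growth assay was used: compounds that relieve NS1-induced slow growth of budding yeast raise OD600. Assay medium was yeast nitrogen base with ammonium sulphate and -URA supplement, pH 6.0, with 2% galactose.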
AMA1-RON2 inh: AMA1-RON2 (P. falciparum) interaction inhibition | actives 0.2% (n = 360,000) | AlphaScreen AMA1-biotinylated RON2 peptide binding | Potency, µM (doses to about 58.2 µM), actives largely listed as inhibitors | AID 720542; also: nearly all actives have a fitted effect of over 45% in size
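AMA1 (3D7) with his tag at 25 nM final met compounds first, then biotinylated RON2 peptide at 25 nM; detection used donor plus acceptor beads, 10 µg/mL apiece, read by AlphaScreen after 30 min at room temperature.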
Pf growth 48h: inhibits P. falciparum growth in the first generation, 48 h | P. falciparum luciferase growth in erythrocytes, 48 h | Potency, µM (doses to about 28.7 µM), most hits filed as inhibitors | actives 5.9% (n = 310,000) | AID 504832
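Compounds are pin-transferred into medium, infected erythrocytes (2% hematocrit, 0.1% parasitemia final) are added, and plates sit one parasite generation at 37 C in 5% CO2. Detection reagent is then added and luminescence measured.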
SARS PLpro yeast: inhibitors of SARS-CoV papain-like protease in yeast; AID 485353; S. cerevisiae expressing SARS-CoV PLpro, growth rescue; actives 0.19% (n = 330,000); Potency, µM (highest dose often 32.9 µM), actives largely listed as activators; calls by dose curve; also: nearly all actives have a fitted effect of over 55% in size
Pf growth 96h: P. falciparum growth inhibition at 96 hours | P. falciparum luciferase reporter growth, 96 h | Potency, µM (series often up to 28.7 µM), hits mostly inhibitors | actives 6.9% (n = 320,000)
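Erythrocytes infected with luciferase-expressing P. falciparum were dispensed at 2% hematocrit and 0.05% parasitemia (final), then incubated with compounds 96 hours at 37 C in 5% CO2. Luminescence after detection reagent addition reported growth.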
Large screens that a line does not name were inactive. This is a sample that favours compounds with a hit; in the whole collection about 12% have one here. Unless noted, calls follow the shape of the dose curve; as a rule, active = well fitted curve in the direction sought with a large enough effect; inconclusive = small, poorly fitted or top-dose-only effect, or another doubt; inactive = no such curve, though single readings can be large; an effect the other way counts as inactive or inconclusive.

COc1ccc(C(=O)NCc2nnc(SCC(=O)N3CCc4ccccc43)n2Cc2ccccc2)cc1	none
CC1(c2cc(F)ccc2F)NC(=O)N(CC(=O)Nc2cccc(S(=O)(=O)N3CCCC3)c2)C1=O (centres undefined)	Pf growth 48h 12µM, Pf growth 96h inconclusive (no result: NS1 inh)
COc1ccc(N2CCN(CCCNS(=O)(=O)c3c(C)noc3/C=C/N(C)C)CC2)cc1	HCV inh 7.94µM, NS1 inh inconclusive, Pf growth 48h 2.94µM, Pf growth 96h inconclusive (no result: AMA1-RON2 inh)
CN(C(=O)c1cccc(NC(=O)Cc2ccc(NC(=O)C3CCN(C(=O)C4CC4)CC3)cc2)c1)C1CCC1	none (no result: NS1 inh, Pf growth 48h, SARS PLpro yeast, Pf growth 96h)
Cc1c(C(=O)Nc2cccc(F)c2)cnn1-c1ccccc1	HCV inh 11.2µM
O=C(Nc1ccccc1F)N1CCc2ccccc2C1	Pf growth 96h inconclusive
O=C(CSc1nnc(-c2ccco2)n1Cc1ccccc1)NC(=O)NCc1ccccc1	Pf growth 48h inconclusive, Pf growth 96h 11.7µM
CCO[C@H]1OC(C(=O)N2CCN(Cc3ccccc3)CC2)=C[C@@H](C2CCCCC2)[C@@H]1CCCO	Pf growth 48h inconclusive, Pf growth 96h 1.65µM
CCN(CC)C(=S)S	Pf growth 96h inconclusive (no result: HCV inh, NS1 inh, AMA1-RON2 inh, SARS PLpro yeast)
CCN(Cc1ccccc1)c1ccc(/C=N/N=C(N)N)cc1	HCV inh inconclusive, AMA1-RON2 inh inconclusive, Pf growth 48h 1.5µM, Pf growth 96h 1.7µM
CC(C)(C)Cc1c(-c2ccccc2)nc2ccc(Cl)cn12	none (no result: HCV inh, NS1 inh, Pf growth 48h, SARS PLpro yeast, Pf growth 96h)
Cc1ccccc1-[n+]1c(-c2ccccc2)cc(-c2ccccc2)cc1-c1ccccc1	HCV inh inconclusive, Pf growth 48h 0.33µM, Pf growth 96h 0.19µM (no result: NS1 inh)
COc1ccc(CN(C(=O)c2nsc(Cl)c2Cl)C(C(=O)NC2CCCC2)c2ccc(C)cc2)cc1 (centres undefined)	HCV inh inconclusive, Pf growth 48h inconclusive, Pf growth 96h 10µM
CCCCOc1ccc(C)cc1CN(CCO)CCO	none (no result: Pf growth 48h)
Cc1ccc(Oc2c(C(N)=O)cc([N+](=O)[O-])cc2[N+](=O)[O-])cc1	HCV inh 3.5µM, Pf growth 96h inconclusive
Cc1nnc2n1CCCCC2	none
CCn1c(SCC(N)=O)nnc1C(C)C	Pf growth 96h 8.3µM (no result: NS1 inh)
COc1cc(/C=N/NC(=O)NC23CC4CC(CC(C4)C2)C3)ccc1OCC(N)=O	HCV inh inconclusive, Pf growth 48h 9.3µM, Pf growth 96h 5.9µM
Cc1ccnc(NC(=O)c2ccc(Cl)c(S(=O)(=O)N3CCCC3)c2)c1	HCV inh inconclusive, Pf growth 96h inconclusive (no result: NS1 inh)
O=C(CN1CCN(c2ccc(O)cc2)CC1)Nc1cc(S(=O)(=O)N2CCCCC2)ccc1Cl	HCV inh 10µM, Pf growth 96h 9.28µM (no result: NS1 inh)
Cc1ccc(C(=O)CSc2nnc(-c3ccco3)n2Cc2ccccc2)cc1	HCV inh inconclusive, Pf growth 96h 7.38µM
O=C(Cc1cccc2ccccc12)N/N=C/c1ccc2cccc(O)c2n1	HCV inh inconclusive
CCC1CN(C(=O)NCc2cccc(OC)c2)c2ccccc2O1 (centres undefined)	HCV inh inconclusive
Cc1ccc(-n2nc3c(=O)n(C(C)C(=O)NCCC4=CCCCC4)nc(C)c3c2C)cc1 (centres undefined)	HCV inh 10µM, Pf growth 48h inconclusive, Pf growth 96h 9.28µM
COc1ccc(C(C(=O)NC2CCCCC2)N(C(=O)CCl)c2ccc(C)cc2)cc1 (centres undefined)	HCV inh 0.56µM
COC(=O)C1=C(c2ccc(F)cc2OCc2ccccc2)C[C@@H]2CC[C@H]1N2C(=O)N1CCC(C)CC1	HCV inh inconclusive, Pf growth 48h 7.4µM, Pf growth 96h inconclusive (no result: NS1 inh)
Cc1c(N=C2SCC(=O)N2/N=C/c2ccccc2)c(=O)n(-c2ccccc2)n1C	none
Cc1ccc2c(c1)C1CN(C)CCC1N2C(=O)c1cccnc1Cl (centres undefined)	none
Cc1nn(Cc2ccccc2Cl)c(Cl)c1C(=O)NCCc1ccccc1	HCV inh inconclusive
COc1ccc(CN(C)C(=O)C2CCN(S(=O)(=O)c3cccs3)CC2)cc1F	Pf growth 48h inconclusive, Pf growth 96h inconclusive (no result: NS1 inh)
CO[C@H](C(=O)[C@@H](O)[C@@H](C)O)C1Cc2cc3cc(O[C@H]4C[C@@H](O[C@H]5C[C@@H](O)[C@H](O)[C@@H](C)O5)[C@@H](O)[C@@H](C)O4)c(C)c(O)c3c(O)c2C(=O)[C@H]1O[C@H]1C[C@@H](O[C@H]2C[C@@H](O[C@H]3C[C@](C)(O)[C@H](O)[C@@H](C)O3)[C@H](O)[C@@H](C)O2)[C@H](O)[C@@H](C)O1 (some centres undefined)	Pf growth 48h 0.048µM, Pf growth 96h 0.034µM (no result: HCV inh, NS1 inh, AMA1-RON2 inh, SARS PLpro yeast)
COC(=O)C1=C(c2ccc(F)cc2OCc2ccccc2)C[C@@H]2CC[C@H]1N2C(=O)N1CCOCC1	Pf growth 48h 6.6µM, Pf growth 96h inconclusive (no result: NS1 inh)
O=C(CN1CCN(c2ccc(O)cc2)CC1)Nc1cc(S(=O)(=O)N2CCCC2)ccc1Cl	HCV inh inconclusive, Pf growth 48h 9.28µM, Pf growth 96h inconclusive (no result: NS1 inh)
COc1ccc(CNC(=S)Nc2ccc(OC)cc2)cc1	SARS PLpro yeast 11µM
